Several values for one entry are separate records, joined by “and”; a condition that tells them apart may be missing. Identical values can stand only once. Compounds without any hit were thinned out: in the full panel of roughly 83,000, 20% have a hit.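 Single-dose data. Exposure time 48 hours. Values below 10 considered active.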 Activity calls are given as the source filed them.

Common to all, as to assay: NCI-60 one-dose screen, 48 h (100 = growth as untreated, 0 = no growth, -100 = all killed)
In one assay the test system is SK-MEL-2 melanoma. The note with it: 10 µM.
Another assay has as its system EKVX NSCLC. The following applies: 10 µM.
The subject of the next assay is SN12C renal. The following applies: 10 µM.
The next assay concerns UO-31 renal. The note with it: 10 µM.
Another assay has as its system TK-10 renal. The following applies: 10 µM unless noted.
For the next assay, the system named is ACHN renal. The following applies: 10 µM.
Another assay has as its system CAKI-1 renal. The following applies: 10 µM.
The next assay deals with A498 renal. The note with it: 10 µM.
For another assay, the system named is HL-60(TB) leukemia. The note with it: 10 µM.
The subject of another assay is CCRF-CEM leukemia. The note with it: 10 µM.

Consider `CC/C(=C/c1ccc(OC)cc1OC)[N+](=O)[O-]`, for which the growth with SK-MEL-2 melanoma is 34.4% (inactive); in the assay with EKVX NSCLC, 79.9% (inactive); in the assay with SN12C renal it was 15.9% (inactive); in the assay with UO-31 renal, 28.1% (inactive); in the assay with TK-10 renal, 11.1% (inactive); in the assay with ACHN renal, -43.1% (active). Also, the growth is 49.2% (inactive) with CAKI-1 renal, 76.8% (inactive) with A498 renal and 15.7% (inactive) in the assay on HL-60(TB) leukemia.
With `COc1cc(/C=C\[N+](=O)[O-])ccc1O`, the growth is 87.7% (inactive) and 93.5% (inactive) with SK-MEL-2 melanoma; 108% (inactive) and 91.7% (inactive) in the assay on EKVX NSCLC; 67.3% (inactive) and 94.1% (inactive) in the assay with SN12C renal; 44.5% (inactive) and 70.1% (inactive) with UO-31 renal; 23.5% (inactive) and 87.1% (inactive) with TK-10 renal; 13.4% (inactive) and 82.9% (inactive) in the assay with ACHN renal. The growth in the assay on CAKI-1 renal is 74.4% (inactive); in the assay with A498 renal, 97.6% (inactive) and 102% (inactive); in the assay on HL-60(TB) leukemia it was 9.29% (active) and 48.1% (inactive); in the assay with CCRF-CEM leukemia, 6.86% (active) and 70.4% (inactive).
Take `CCOP(=O)(OCC)/C(C#N)=C/c1ccc(Br)cc1`: the growth in the assay with SK-MEL-2 melanoma is 103% (inactive); with EKVX NSCLC it was 97.6% (inactive); in the assay on SN12C renal, 98.5% (inactive); in the assay on UO-31 renal, 81.3% (inactive); in the assay on TK-10 renal, 104% (inactive); in the assay on ACHN renal, 98.6% (inactive). Moreover, the growth is 76.2% (inactive) in the assay with CAKI-1 renal, 121% (inactive) in the assay with A498 renal, 92.1% (inactive) with HL-60(TB) leukemia and 100% (inactive) in the assay on CCRF-CEM leukemia.
Regarding `C/C(=C\c1ccc(Cl)c(Cl)c1)[N+](=O)[O-]`, the growth in the assay on SK-MEL-2 melanoma was 18.1% (inactive) and 95.5% (inactive); in the assay with EKVX NSCLC, 94.6% (inactive); in the assay on SN12C renal it was -43.4% (active) and 101% (inactive); in the assay with UO-31 renal it was -84.4% (active) and 97.6% (inactive); with TK-10 renal, 4.82% (active) and 91.4% (inactive); in the assay with ACHN renal, -70.7% (active) and 105% (inactive). In addition, the growth is 121% (inactive) with CAKI-1 renal; 103% (inactive) and 79.2% (inactive) in the assay on A498 renal; -26.5% (active) and 83.5% (inactive) in the assay on HL-60(TB) leukemia; 8.59% (active) and 85.4% (inactive) in the assay on CCRF-CEM leukemia.
On to `CN(C)CC1(N)C(=O)NC(=O)NC1=O`, for which the growth with SK-MEL-2 melanoma is 101% (inactive); in the assay with EKVX NSCLC it was 103% (inactive); in the assay on SN12C renal, 96.8% (inactive); in the assay on UO-31 renal, 96.3% (inactive); with TK-10 renal it was 97.9% (inactive); with ACHN renal, 101% (inactive). For the same compound, the growth is 96.4% (inactive) with CAKI-1 renal, 54.9% (inactive) in the assay on A498 renal, 97.5% (inactive) with HL-60(TB) leukemia and 99.1% (inactive) with CCRF-CEM leukemia.
Take `C[C@@H]1C[C@@H]([C@H](O)CC2CC(=O)NC(=O)C2)C(=O)[C@@H](C)C1`: the growth is -6.5% (active) in the assay on SK-MEL-2 melanoma; 12.4% (inactive) in the assay with EKVX NSCLC; -0.0682% (active) in the assay with SN12C renal; 0.7% (active) in the assay with UO-31 renal; 8.46% (active) in the assay with TK-10 renal; 3.19% (active) in the assay with ACHN renal. The results for the growth in the assay on CAKI-1 renal and with HL-60(TB) leukemia were 15.9% (inactive) and -3.87% (active), respectively.
Regarding `CC(C)c1cc([N+](=O)[O-])cc([N+](=O)[O-])c1O`, the growth is 94% (inactive) in the assay with SK-MEL-2 melanoma; 110% (inactive) with EKVX NSCLC; 103% (inactive) in the assay on SN12C renal; 85.8% (inactive) with UO-31 renal; 98.6% (inactive) with TK-10 renal; 103% (inactive) in the assay on ACHN renal. Also, the growth in the assay on CAKI-1 renal was 99% (inactive); in the assay on A498 renal, 108% (inactive); in the assay on HL-60(TB) leukemia it was 62.2% (inactive); in the assay with CCRF-CEM leukemia, 103% (inactive).
With `CC(=O)Nc1c2sscc-2n(C)c1=O`, the growth in the assay with SK-MEL-2 melanoma is -76% (active); in the assay with EKVX NSCLC, -98.8% (active); in the assay on SN12C renal, -98.5% (active); with UO-31 renal, -100% (active); in the assay on TK-10 renal, -100% (active); with ACHN renal it was -100% (active). Further, the growth in the assay with CAKI-1 renal is -100% (active); in the assay on A498 renal, -100% (active); in the assay with HL-60(TB) leukemia it was -53% (active); with CCRF-CEM leukemia it was -58.3% (active).
For the compound `COc1cc(/C=C/[N+](=O)[O-])cc(OC)c1OC`, the growth with SK-MEL-2 melanoma was 63.6% (inactive); in the assay on EKVX NSCLC, 73.6% (inactive); with SN12C renal, 30.7% (inactive); with UO-31 renal, -85.3% (active); in the assay with TK-10 renal it was -11% (active); in the assay with ACHN renal, -42.2% (active). In addition, the figures for the growth with CAKI-1 renal and with HL-60(TB) leukemia were -78.2% (active) and -16.6% (active), respectively.
For the compound `COC(=O)C1C(O)C(C)C(O)C(C)/C=C\C=C(C)C(=O)Nc2c(C)c(OC(C)=O)c3c(c2O)C(=O)C(C)=C2OCOC(=C23)C(C)=CC(C)(O)C(O)C(C)C1O` (stereo not given), the growth with SK-MEL-2 melanoma is 96.2% (inactive); with EKVX NSCLC it was 110% (inactive); in the assay with SN12C renal it was 94.9% (inactive); with UO-31 renal, 103% (inactive); in the assay with TK-10 renal, 107% (inactive); in the assay with ACHN renal, 85.7% (inactive). Further, the growth in the assay on CAKI-1 renal is 95.5% (inactive); with A498 renal, 102% (inactive); with HL-60(TB) leukemia, 72.3% (inactive); in the assay on CCRF-CEM leukemia, 96.1% (inactive).
For the compound `COC12C(COC(N)=O)C3=C(C(=O)C(C)=C(N)C3=O)N1CC1C2N1C` (stereo not given), the growth in the assay on SK-MEL-2 melanoma was 91.4% (inactive); in the assay on EKVX NSCLC it was 91.7% (inactive); in the assay on SN12C renal, 46.8% (inactive); in the assay on UO-31 renal it was 32.7% (inactive); in the assay on TK-10 renal, 69.4% (inactive); in the assay on ACHN renal, 10.8% (inactive). Further, the growth was 16.6% (inactive) in the assay with CAKI-1 renal, 46.9% (inactive) with A498 renal, -23.2% (active) in the assay on HL-60(TB) leukemia and 24.8% (inactive) in the assay on CCRF-CEM leukemia.
Consider `O=[N+]([O-])c1ccc(N(CCO)CCO)c2c1no[n+]2[O-]`, for which the growth in the assay with SK-MEL-2 melanoma is -16.3% (active); in the assay on EKVX NSCLC it was -9.06% (active); in the assay on SN12C renal, -4.84% (active); in the assay with UO-31 renal, 7.25% (active); in the assay with TK-10 renal, -13.4% (active); in the assay with ACHN renal, -12.3% (active). Moreover, the growth is -11.9% (active) in the assay with CAKI-1 renal, -15.6% (active) with A498 renal, -33.1% (active) in the assay on HL-60(TB) leukemia and -38% (active) in the assay on CCRF-CEM leukemia.

Values taken from PubChem BioAssay (NCI).
